ChEMBL document CHEMBL3988442, “University of Dundee, Small-Polar-MMV Screening Library” (2021)
Among all 66,000 compounds or so, about 960 (1.5%) showed an effect of 50% or more. The sample holds strong results, similar compounds and a random draw of the others, so the mix is not that of the screen.

System: Trypanosoma brucei
Test: Trypanosoma brucei 72 hour study
Format: functional, organism-based
Set-up: scale not given: in the data most compounds retested in dose-response had high values

O=C(O)C(F)(F)F.O=C1CCC2(CCN(Cc3nccs3)CC2)N1Cc1ccccc1
Percent Effect (30 µM, 30.03 µM): -8.129%

O=C(O)C(F)(F)F.O=C1CC[C@H]2[C@H](CCN2C(=O)C2CCOC2)N1Cc1ccncc1 (some centres not stated)
Percent Effect (30 µM, 30.03 µM): -22.31%

Cc1noc(C)c1CN1C[C@H](OCC2CCN(C)CC2)[C@H]2COC[C@H]21.O=C(O)C(F)(F)F.O=C(O)C(F)(F)F
Percent Effect (30.3 µM, […]): -21.15%

Cc1nc(COCC2CN(C(=O)N(C)C)Cc3nccn3C2)cs1.O=C(O)C(F)(F)F (configuration not stated)
Percent Effect (30.3 µM, […]): -49.05%

CCn1ncc2c1C(COC)CN(Cc1cccnc1)C2.O=C(O)C(F)(F)F.O=C(O)C(F)(F)F.O=C(O)C(F)(F)F (configuration not stated)
Percent Effect (30.3 µM, […]): -94.72%

COc1cc(N2CC[C@@H](O)[C@@H]2Cc2ccncc2)ncn1.O=C(O)C(F)(F)F
Percent Effect (30 µM, 30.03 µM): 35.07%

COc1ccc(F)c(-c2ncccc2NC(=O)C(C)C)c1
Percent Effect (30 µM, 30.03 µM): 20.56%

COc1ncccc1-c1ncccc1NC(=O)C(C)C
Percent Effect (30 µM, 30.03 µM): 34.88%

COc1cc(F)ccc1-c1ncccc1NC(=O)C(C)C
Percent Effect (30 µM, 30.03 µM): 52.34%

Cl.Nc1ncnc2nc(C3CCCCN3)ccc12 (configuration not stated)
Percent Effect (30.3 µM, […]): 5.297%

COCCN1CCC(CN(CC2CCCO2)C(=O)CNC(C)=O)CC1 (configuration not stated)
Percent Effect (30 µM, 30.03 µM): 3.281%

CCn1cc(CN2CCCN(C(=O)CCn3cc(C)cn3)CC2)cn1
Percent Effect (30.3 µM, […]): -9.74%
Percent Effect (10 mM, 10 mM as filed; unlikely as a test dose): -22.46%

CN(C)CCNC(=O)c1cc(-c2cnc(N3CCOCC3)nc2)cn1C.O=C(O)C(F)(F)F
Percent Effect (30.3 µM, […]): -753.9%

CN(C)CCNC(=O)c1cc(-c2cnc(N3CCCC3)nc2)cn1C.O=C(O)C(F)(F)F
Percent Effect (30 µM, 30.03 µM): 97.37%

CCCNC(=O)c1cc(-c2cnc(N3CCCC3)nc2)cn1C
Percent Effect (30.3 µM, […]): -994.8%

Cl.Cn1nc(C2CCCN(Cc3cc(F)ccc3F)C2)c2nccnc21 (configuration not stated)
Percent Effect (30.3 µM, […]): 20.63%

CN1[C@@H](C(=O)NCC2CC2)C[C@H]2CN(Cc3ccsc3)C[C@H]21.O=C(O)C(F)(F)F.O=C(O)C(F)(F)F
Percent Effect (30.3 µM, […]): -48.96%

Cn1nc(COCC2CC2)c2c1CN(CC1CC1)CC2.O=C(O)C(F)(F)F.O=C(O)C(F)(F)F
Percent Effect (30.3 µM, […]): -59.62%

O=C(NCc1ccc2c(c1)CCCO2)c1ccccc1C1CCNC1 (configuration not stated)
Percent Effect (30 µM, 30.03 µM): -18.86%

CSc1cccc(CN(C)C(=O)c2ccc(C3CCCNC3)cc2)c1 (configuration not stated)
Percent Effect (30 µM, 30.03 µM): 45.3%

CC(C)Cc1cc(CNC(=O)c2ccccc2C2CCNC2)no1 (configuration not stated)
Percent Effect (30 µM, 30.03 µM): -25.71%

O=C(NCc1ccc2c(c1)OCO2)c1ccccc1C1CCNC1 (configuration not stated)
Percent Effect (30 µM, 30.03 µM): 75.73%

CN(Cc1ccc2c(c1)OCO2)C(=O)c1ccc(=O)n(C)c1
Percent Effect (30.3 µM, […]): -33.31%

CN(Cc1ccc2c(c1)OCO2)C(=O)c1ccc(C2CCCNC2)cc1 (configuration not stated)
Percent Effect (30 µM, 30.03 µM): 78.75%

CC(C)OCCCN(Cc1ccncc1)Cc1cccc(F)c1F.Cl
Percent Effect (30.3 µM, […]): -30.88%

N#Cc1ccc(S(=O)(=O)NC(=O)c2csc(-c3ccco3)n2)cc1
Percent Effect (30.3 µM, […]): 2.361%

CCc1ccc(CN2C[C@@H](C)C3(CCN(CC(=O)N(C)C)C3=O)C2)o1.O=C(O)C(F)(F)F (some centres not stated)
Percent Effect (30.3 µM, […]): 4.737%

CC(=O)N1N=C(c2cccs2)OC1C(=O)NCc1ccc(C)o1 (configuration not stated)
Percent Effect (30.3 µM, […]): 9.707%
Percent Effect (10 mM, 10 mM as filed; unlikely as a test dose): -41.55%

COc1ccc(CCC(=O)NCCN2CCC(c3cccs3)CC2)cc1
Percent Effect (30 µM, 30.03 µM): 100%

O=C(NCCc1ccccc1)NCCN1CCC(c2cccs2)CC1
Percent Effect (30 µM, 30.03 µM): 47.79%

CC(=O)NCCN1CCC(c2cccs2)CC1
Percent Effect (30 µM, 30.03 µM): -43.56%

CC1CCCN(Cc2ccnc(-c3cccnc3)n2)C1.O=C(O)CC(O)(CC(=O)O)C(=O)O (configuration not stated)
Percent Effect (30.3 µM, […]): 9.831%

O=C(CCCNC(=O)C1CC1)Nc1cnn(-c2ccccc2Cl)c1
Percent Effect (30 µM, 30.03 µM): 60.12%

O=C(CCN1C(=O)CCC1=O)Nc1cnn(-c2ccccc2Cl)c1
Percent Effect (30 µM, 30.03 µM): -41.29%

CS(=O)(=O)NCCC(=O)Nc1cnn(-c2ccccc2Cl)c1
Percent Effect (30.3 µM, […]): -13.82%

O=C(O)C(F)(F)F.O=C(O)C(F)(F)F.O=c1ccc2c(n1Cc1ccncc1)CCN(Cc1ccoc1)CC2
Percent Effect (30 µM, 30.03 µM): -36.06%

Cl.c1nc(CCC2CCCCN2)cc(N2CCCC2)n1 (configuration not stated)
Percent Effect (30.3 µM, […]): -10.52%

CC(C)N1CCC(N2CCC(C(=O)N(C)C)CC2)CC1.O=C(O)C(F)(F)F.O=C(O)C(F)(F)F
Percent Effect (30.3 µM, […]): -22.06%

COC(=O)C1CCN(C(=O)c2cc(Br)ccc2-n2cnnn2)CC1
Percent Effect (30 µM, 30.03 µM): -52.11%

NC(=O)N1CCCC(C(=O)N2CCN(c3nsc4ccccc34)CC2)C1 (configuration not stated)
Percent Effect (30.3 µM, […]): 39.11%

CC(C)N1CCCC(C(=O)N2CCN(c3nsc4ccccc34)CC2)C1 (configuration not stated)
Percent Effect (30.3 µM, […]): 50.26%

CCN1CC(C(=O)N2CCN(c3nsc4ccccc34)CC2)CCC1=O (configuration not stated)
Percent Effect (30.3 µM, […]): 18.26%

CN(C)C(=O)c1cnc2n1CCN(Cc1cccnc1)C2.O=C(O)C(F)(F)F.O=C(O)C(F)(F)F
Percent Effect (30.3 µM, […]): -389.6%

O=C(O)C(F)(F)F.O=C(O)C(F)(F)F.O=C(O)C(F)(F)F.c1ccc(CN2CCc3c(COCC4CC4)cncc3C2)nc1
Percent Effect (30.3 µM, […]): -75.06%

CN1C[C@@H](N)C[C@H]1C(=O)N1CCC(CCCc2ccccc2)CC1
Percent Effect (30 µM, 30.03 µM): -31.74%
